“And” between values parts separate entries of the source, which are not always exact repeats. Equal values may be shown once. The panel holds about 83,000 compounds, 20% with a hit somewhere; the sample as a whole holds those more often.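 Activity criterion: percent growth below 10, measured after cells in 96-well plates were exposed to a single compound concentration for 48 hours.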 The source made the active and inactive calls.

The values below come from PubChem BioAssay (NCI).

Test systems include NCI-H226 lung; HOP-62 NSCLC; NCI-H460 lung; HOP-92 NSCLC; NCI-H522 lung; A549/ATCC NSCLC; 786-0 renal; COLO 205 colon; DU-145 prostate; K-562 leukemia; MALME-3M melanoma; MDA-MB-231 breast; RXF 393 renal; SF-268 CNS; SF-295 CNS; SF-539 CNS; UACC-257 melanoma; M14 melanoma; NCI-H322M lung.
What all share (assay): NCI-60 one-dose screen, 48 h (100 = growth as untreated, 0 = no growth, -100 = all killed)
Details in all cases: 10 µM unless noted

Consider `CN(C)c1ccc(N=Nc2cccc3ccccc23)cc1`, for which the growth with NCI-H226 lung was 63.5% (inactive); in the assay with HOP-62 NSCLC, 85.7% (inactive); with NCI-H460 lung, 92.7% (inactive); with HOP-92 NSCLC it was 74% (inactive); with NCI-H522 lung, 95% (inactive); in the assay with A549/ATCC NSCLC, 89.8% (inactive). Further, the growth in the assay on 786-0 renal is 100% (inactive); in the assay on COLO 205 colon, 87.2% (inactive); with DU-145 prostate, 107% (inactive); with K-562 leukemia it was 117% (inactive); with MALME-3M melanoma, 101% (inactive); in the assay with MDA-MB-231 breast it was 80.1% (inactive). For the same compound, the growth in the assay with RXF 393 renal is 98.9% (inactive); in the assay with SF-268 CNS it was 95.1% (inactive); in the assay with SF-295 CNS, 91.5% (inactive); in the assay with SF-539 CNS, 97.1% (inactive); in the assay with UACC-257 melanoma, 96.3% (inactive); in the assay on M14 melanoma it was 80.5% (inactive).

In the case of `CC1=CC(O)C2CC1C2(C)C` (centres undefined), the growth is 98.1% (inactive) and 97.9% (inactive) in the assay on NCI-H226 lung; 101% (inactive) and 97.1% (inactive) in the assay with NCI-H322M lung; 93.4% (inactive) and 102% (inactive) with HOP-62 NSCLC; 108% (inactive) in the assay with NCI-H460 lung; 100% (inactive) and 78.2% (inactive) in the assay on HOP-92 NSCLC; 86.2% (inactive) and 92% (inactive) in the assay on NCI-H522 lung. Moreover, the growth in the assay with A549/ATCC NSCLC was 91.9% (inactive) and 106% (inactive); in the assay on 786-0 renal, 95.7% (inactive) and 110% (inactive); in the assay with COLO 205 colon it was 94.5% (inactive) and 112% (inactive); with DU-145 prostate, 108% (inactive) and 122% (inactive); in the assay on K-562 leukemia, 96.6% (inactive) and 93.4% (inactive); in the assay with MALME-3M melanoma it was 97.6% (inactive) and 107% (inactive). In addition, the growth with MDA-MB-231 breast was 99.1% (inactive) and 110% (inactive); in the assay on RXF 393 renal it was 115% (inactive) and 104% (inactive); with SF-268 CNS, 104% (inactive) and 113% (inactive); with SF-295 CNS it was 103% (inactive); in the assay on SF-539 CNS, 99.8% (inactive) and 110% (inactive); in the assay on UACC-257 melanoma, 95.9% (inactive) and 110% (inactive). Moreover, in the assay with M14 melanoma, the growth was 97.3% (inactive) and 109% (inactive).

With `O=C1N[C@H]2[C@H](CS[C@H]2CCCCC(=O)N(CCP(c2ccccc2)c2ccccc2)CCP(c2ccccc2)c2ccccc2)N1`, the growth with NCI-H226 lung was 89.5% (inactive); in the assay with HOP-62 NSCLC, 80.3% (inactive); in the assay with NCI-H460 lung it was 41.3% (inactive); in the assay on NCI-H522 lung, 57.6% (inactive); in the assay on A549/ATCC NSCLC, 76.6% (inactive); with 786-0 renal it was 82.8% (inactive). Moreover, the growth in the assay with DU-145 prostate is 95.6% (inactive); in the assay with K-562 leukemia, 69.3% (inactive); with MALME-3M melanoma, 91.7% (inactive); in the assay with MDA-MB-231 breast, 80.9% (inactive); in the assay on RXF 393 renal, 96.5% (inactive); in the assay on SF-268 CNS it was 88.8% (inactive). The growth is 83.6% (inactive) in the assay with SF-295 CNS, 99.5% (inactive) in the assay on SF-539 CNS, 79.6% (inactive) with UACC-257 melanoma and 97.3% (inactive) in the assay on M14 melanoma.

`CCCCCCCCCCCCCCCCCCOP(=O)([O-])OC1CC[N+](C)(C)CC1`: the growth in the assay with NCI-H226 lung was 48.9% (inactive) and 18.8% (inactive); in the assay with HOP-62 NSCLC it was 5.84% (active) and -72.5% (active); in the assay on NCI-H460 lung, 1.19% (active) and -34.8% (active); in the assay on NCI-H522 lung, -52.1% (active) and -87.8% (active); in the assay with A549/ATCC NSCLC, 17.1% (inactive) and 38.2% (inactive); in the assay with 786-0 renal it was -28.4% (active) and -54.9% (active). The growth in the assay on DU-145 prostate was 54.2% (inactive) and 25.3% (inactive); in the assay on K-562 leukemia, 30.3% (inactive) and 20.7% (inactive); with MALME-3M melanoma, 69.7% (inactive) and 16.3% (inactive); with MDA-MB-231 breast, 11% (inactive) and -10.4% (active); in the assay with RXF 393 renal, -49% (active) and 41.2% (inactive); in the assay on SF-268 CNS, 38.9% (inactive) and 13.7% (inactive). Also, the growth in the assay with SF-295 CNS is 19.5% (inactive) and 0.462% (active); with SF-539 CNS, 36.3% (inactive) and 4.21% (active); with UACC-257 melanoma it was 45.4% (inactive) and 19% (inactive); in the assay on M14 melanoma, -33.9% (active) and -72.8% (active).

Turning to `C[n+]1c(/C=C/c2ccc([N+](=O)[O-])cc2)ccc2ccccc21`, the growth in the assay on NCI-H226 lung was 87.9% (inactive); in the assay with HOP-62 NSCLC it was 97.4% (inactive); in the assay with NCI-H460 lung, 106% (inactive); in the assay with HOP-92 NSCLC it was 110% (inactive); in the assay with NCI-H522 lung, 102% (inactive); in the assay on A549/ATCC NSCLC it was 75.7% (inactive). The growth is 111% (inactive) in the assay with 786-0 renal; 101% (inactive) in the assay on COLO 205 colon; 104% (inactive) in the assay with DU-145 prostate; 88.7% (inactive) in the assay with K-562 leukemia; 90.9% (inactive) in the assay with MALME-3M melanoma; 115% (inactive) with MDA-MB-231 breast. Besides, the growth in the assay with RXF 393 renal is 92.9% (inactive); in the assay with SF-268 CNS, 102% (inactive); in the assay on SF-295 CNS, 100% (inactive); in the assay with SF-539 CNS it was 103% (inactive); in the assay with UACC-257 melanoma it was 106% (inactive); with M14 melanoma, 101% (inactive).

In the case of `O=C(/C=C/C=C/c1ccccc1)c1ccco1`, the growth with NCI-H226 lung is 109% (inactive); in the assay with NCI-H322M lung, 110% (inactive); in the assay on HOP-62 NSCLC, 117% (inactive); in the assay with NCI-H460 lung, 94.7% (inactive); in the assay with NCI-H522 lung, 38% (inactive); in the assay on A549/ATCC NSCLC, 101% (inactive). The growth in the assay on 786-0 renal is 104% (inactive); in the assay on DU-145 prostate, 99.7% (inactive); in the assay with K-562 leukemia it was 43% (inactive); in the assay on MALME-3M melanoma, 113% (inactive); in the assay with MDA-MB-231 breast, 102% (inactive); with RXF 393 renal it was 46% (inactive). In addition, the growth was 91.5% (inactive) in the assay with SF-268 CNS; 112% (inactive) with SF-295 CNS; 106% (inactive) in the assay with SF-539 CNS; 108% (inactive) with UACC-257 melanoma; 93.9% (inactive) in the assay with M14 melanoma.

Turning to `O=C(Nc1cccc(Br)c1)Oc1ccc(Cl)c2cccnc12`, the growth in the assay on NCI-H226 lung is 14.5% [100 µM] (inactive); in the assay on HOP-62 NSCLC it was 31% [100 µM] (inactive); in the assay with NCI-H460 lung, 12.2% [100 µM] (inactive); in the assay with HOP-92 NSCLC it was 40.7% [100 µM] (inactive); with NCI-H522 lung it was -56.5% [100 µM] (active); in the assay with A549/ATCC NSCLC it was 23.6% [100 µM] (inactive). Further, the growth in the assay with 786-0 renal was 89.3% [100 µM] (inactive); with DU-145 prostate, 42.2% [100 µM] (inactive); in the assay on K-562 leukemia it was 10.4% [100 µM] (inactive); in the assay on MALME-3M melanoma, 27% [100 µM] (inactive); with MDA-MB-231 breast it was 20.1% [100 µM] (inactive); in the assay with RXF 393 renal it was 51.6% [100 µM] (inactive). For the same compound, the growth in the assay with SF-268 CNS is 16.4% [100 µM] (inactive); in the assay with SF-295 CNS it was 12.1% [100 µM] (inactive); in the assay on SF-539 CNS it was 9.36% [100 µM] (active); with UACC-257 melanoma it was 7.32% [100 µM] (active); in the assay with M14 melanoma, 8.2% [100 µM] (active).

For the compound `Oc1c(Br)cc(Cl)cc1C(c1cc(Cl)cc(Br)c1O)C(Cl)(Cl)Cl`, the growth is 33.4% (inactive) in the assay with NCI-H226 lung; 15.2% (inactive) with NCI-H322M lung; 59.2% (inactive) with HOP-62 NSCLC; 1.1% (active) in the assay with NCI-H460 lung; -33.5% (active) in the assay with HOP-92 NSCLC; -9.4% (active) with NCI-H522 lung. In addition, the growth in the assay with A549/ATCC NSCLC is 14% (inactive); in the assay on 786-0 renal it was 26.9% (inactive); in the assay with COLO 205 colon, 59.2% (inactive); in the assay with DU-145 prostate it was 31.1% (inactive); in the assay with K-562 leukemia, 13.7% (inactive); with MALME-3M melanoma, -0.8% (active). The growth was -11.3% (active) in the assay with MDA-MB-231 breast; 12% (inactive) with RXF 393 renal; 21.9% (inactive) in the assay with SF-268 CNS; 9.03% (active) in the assay on SF-295 CNS; 30.8% (inactive) in the assay with SF-539 CNS; 33% (inactive) in the assay on UACC-257 melanoma. Also, the growth with M14 melanoma was 31.4% (inactive).

For the compound `CCN(CC)CCOc1ccc(-c2nc3cc(Cl)ccc3s2)cc1`, the growth was 65.2% (inactive) in the assay with NCI-H226 lung; 28.3% (inactive) with NCI-H322M lung; -66.6% (active) with HOP-62 NSCLC; -64.6% (active) with NCI-H460 lung; 19.3% (inactive) in the assay on HOP-92 NSCLC; -39.5% (active) with NCI-H522 lung. The growth was -1.04% (active) in the assay on A549/ATCC NSCLC; 29.5% (inactive) with 786-0 renal; -73.9% (active) with COLO 205 colon; 12% (inactive) in the assay on DU-145 prostate; -99.1% (active) with K-562 leukemia; 28.7% (inactive) in the assay on MALME-3M melanoma. Moreover, the growth in the assay with MDA-MB-231 breast was -44.8% (active); in the assay on RXF 393 renal it was 29.8% (inactive); in the assay on SF-268 CNS, 16.5% (inactive); with SF-295 CNS, -71.5% (active); in the assay with SF-539 CNS, -15.5% (active); in the assay with UACC-257 melanoma, -36.2% (active). Further, the growth in the assay with M14 melanoma is -75.4% (active).
